Results filed as inconclusive are left out. Activity calls are given as the source filed them. Unless noted, calls come from the whole dose curve; as a rule, active = well fitted curve in the direction sought with a large enough effect; inconclusive = small, poorly fitted or top-dose-only effect, or another doubt; inactive = no such curve, though single readings can be large; an effect the other way counts as inactive or inconclusive.

Test [1] in a line: A High-Content qHTS Against Drug Library for the Identification of Small Molecules that Inhibit DYT1 Early Onset Primary Dystonia-Associated Cell Pathology (AID 1645839; calls by dose curve; note: series mostly up to about 46 µM). The method in brief:
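Cells were seeded and left for 24 h, then dosed with compound alongside tetracycline induction of mutant EGFP-TorsinA. They were incubated for 48 h, fixed in 4% paraformaldehyde, permeabilized and imaged for mislocalization (%pathology) and cell count.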

Test [2] concerns the target Cytochrome P450 2D6 (Homo sapiens) (UniProt P10635). The experiment in a line: Cytochrome P450 family 2 subfamily D member 6 (CYP2D6) small molecule antagonists: luciferase biochemical (cell-free) qHTS assay (AID 1645840; active = well fitted curve in the direction sought with a large enough effect in the repeat runs; an effect the other way counts as inactive or inconclusive; note: nearly all actives have a fitted effect of over 55% in size; note: potency is the fitted concentration of half-maximal effect). The method in brief: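 P450-Glo CYP2D6 system: proluciferin substrate converted by enzyme to luciferin, read by luminescence proportional to activity. Enzyme-substrate mix with compound 10 min at room temperature, then NADPH regeneration 1 h before detection reagent.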

Test [3] has as its target Cytochrome P450 2C9 (Homo sapiens) (UniProt P11712). The experiment in a line: Cytochrome P450 family 2 subfamily C member 9 (CYP2C9) small molecule antagonists: luciferase biochemical (cell-free) qHTS assay (AID 1645842; active = well fitted curve in the direction sought with a large enough effect in the repeat runs; an effect the other way counts as inactive or inconclusive; note: series mostly up to about 57 µM; nearly all actives have a fitted effect of over 55% in size). The method in brief: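 P450-Glo CYP2C9 system: proluciferin substrate with enzyme in mix containing 0.4% BSA, 10 min at room temperature, then NADPH regeneration solution added and incubated 1 h at 37C. Detection reagent stopped reaction; luminescence read after 20 min as RLU.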
Background: In qHTS, concentration-response curves come from the screen itself.

Test [4] can be described thus: Primary qHTS for inhibitors of nuclear receptor binding SET domain protein 2 (NSD2) in an isogenic RCH-ACV NSD2 p.E1099K mutant (9B) (AID 1645876). Note: nearly all actives have a fitted effect of over 70% in size. Note: potency is the fitted concentration of half-maximal effect.
The nature of test [5]: Primary qHTS for inhibitors of nuclear receptor binding SET domain protein 2 (NSD2) in an RCH-ACV wild type WT cells (2C) (AID 1645877). Note: nearly all actives have a fitted effect of over 70% in size. Note: potency is the fitted concentration of half-maximal effect.
A further test concerns the target Papain (Carica papaya) (UniProt P00784). As to the kind of experiment: Primary qHTS assay for inhibitors of the protease papain (AID 1645873).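 Note: papain turnover of Z-FR-AMC read as the AMC fluorescence gain over 10 min; series mostly up to about 50 µM.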

Cytochrome P450 2C9 (Homo sapiens), sequence (P11712 whole entry, looked up): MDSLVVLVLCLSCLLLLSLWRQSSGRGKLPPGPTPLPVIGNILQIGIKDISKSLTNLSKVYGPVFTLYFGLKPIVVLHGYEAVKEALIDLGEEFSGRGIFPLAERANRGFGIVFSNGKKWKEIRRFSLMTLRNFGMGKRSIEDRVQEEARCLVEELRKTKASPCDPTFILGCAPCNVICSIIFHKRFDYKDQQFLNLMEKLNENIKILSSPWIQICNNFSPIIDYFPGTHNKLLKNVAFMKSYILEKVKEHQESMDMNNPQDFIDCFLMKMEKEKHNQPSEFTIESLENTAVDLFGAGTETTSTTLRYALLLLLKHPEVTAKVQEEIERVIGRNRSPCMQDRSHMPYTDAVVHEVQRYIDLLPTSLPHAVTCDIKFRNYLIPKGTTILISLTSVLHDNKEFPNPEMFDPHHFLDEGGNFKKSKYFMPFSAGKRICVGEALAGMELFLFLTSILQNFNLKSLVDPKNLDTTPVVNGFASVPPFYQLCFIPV
Papain (Carica papaya), sequence (P00784 whole entry, looked up): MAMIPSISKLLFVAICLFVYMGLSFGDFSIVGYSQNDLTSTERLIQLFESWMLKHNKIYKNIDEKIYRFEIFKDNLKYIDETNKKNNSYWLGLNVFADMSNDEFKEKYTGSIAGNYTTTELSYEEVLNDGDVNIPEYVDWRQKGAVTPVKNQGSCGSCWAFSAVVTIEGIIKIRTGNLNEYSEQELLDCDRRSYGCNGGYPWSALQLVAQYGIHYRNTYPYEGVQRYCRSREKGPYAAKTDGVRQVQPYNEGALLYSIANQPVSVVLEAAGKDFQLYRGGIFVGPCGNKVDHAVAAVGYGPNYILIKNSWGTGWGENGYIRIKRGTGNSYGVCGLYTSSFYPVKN
Cytochrome P450 2D6 (Homo sapiens), sequence (P10635 whole entry, looked up): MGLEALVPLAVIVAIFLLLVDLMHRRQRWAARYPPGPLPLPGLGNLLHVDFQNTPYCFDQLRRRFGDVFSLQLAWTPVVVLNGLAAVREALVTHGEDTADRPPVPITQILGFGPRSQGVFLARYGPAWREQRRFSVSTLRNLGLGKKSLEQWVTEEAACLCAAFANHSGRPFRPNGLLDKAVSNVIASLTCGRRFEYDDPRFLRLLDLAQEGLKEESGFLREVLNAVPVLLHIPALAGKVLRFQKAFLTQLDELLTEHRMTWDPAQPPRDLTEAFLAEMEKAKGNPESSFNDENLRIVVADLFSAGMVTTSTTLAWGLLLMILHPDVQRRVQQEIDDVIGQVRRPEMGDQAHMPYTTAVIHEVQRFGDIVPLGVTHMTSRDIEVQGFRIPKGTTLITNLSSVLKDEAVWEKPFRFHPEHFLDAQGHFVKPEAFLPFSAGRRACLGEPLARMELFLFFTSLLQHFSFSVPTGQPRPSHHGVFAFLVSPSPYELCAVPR

In the case of `NC(=O)NC(=O)Cc1ccccc1`, the Potency result in test [1], in test [2], in test [3], in test [4] and in test [5] was “inactive” throughout.
Take `Nc1ccc(S(=O)(=O)Nc2ccccc2)cc1`: the Potency result in test [1], in test [2], in test [3], in test [4] and in test [5] was “inactive” each time.
For the molecule `CC1=C(CC(=O)O)c2cc(F)ccc2/C1=C\c1ccc(S(C)(=O)=O)cc1`, the Potency entry (in test [1]; in test [2]; with Papain (Carica papaya)) was “inactive” throughout.
With `C[C@]12C[C@H](O)[C@H]3[C@@H](CCC4=CC(=O)CC[C@@]43C)[C@@H]1CC[C@@H]2C(=O)CO`, the Potency entry (in test [1]; in test [2]; in the test with Papain (Carica papaya)) was “inactive” throughout.
For `NC(=O)c1ncn([C@@H]2O[C@H](CO)[C@@H](O)[C@H]2O)n1`, the Potency entry (in test [1]; in test [2]; with Papain (Carica papaya)) was “inactive” in each case. In test [5], the Potency is 14800 nM (active).
Regarding `CC(=O)OCC(=O)[C@@]1(O)CC[C@H]2[C@@H]3CCC4=CC(=O)CC[C@]4(C)[C@H]3C(=O)C[C@@]21C`, the Potency entry (in test [1]; with Papain (Carica papaya); in test [4]) was “inactive” in each case. In addition, the Potency in test [2] was 3890 nM (active).
As for `CC1=C(CC(=O)O)c2cc(F)ccc2/C1=C\c1ccc(S(C)=O)cc1` (stereo not drawn), the Potency entry (in test [1]; in test [2]; in the test with Papain (Carica papaya)) was “inactive” each time.
Turning to `CC(=O)Nc1ccc(/C=N/NC(N)=S)cc1`, the Potency result in test [1] and in test [2] was “inactive” each time. The Potency in test [4] was 21100 nM (active).
With `CCOC(=O)[C@H](CCc1ccccc1)N[C@@H](C)C(=O)N1C(=O)N(C)C[C@H]1C(=O)O`, the Potency entry in test [1], in test [2], in test [3], in test [4] and in test [5] was “inactive” in each case.
Turning to `CC[N+](CC)(CC)CCOc1ccc(/C=C/c2ccccc2)cc1`, the Potency entry in test [1] and in test [3] was “inactive” in each case. The Potency is 617 nM (active) in test [2], 2110 nM (active) in test [4] and 1880 nM (active) in test [5].
For the molecule `Cc1cccc(Nc2cc(Cl)nc(SCC(=O)O)n2)c1C`, the Potency result in test [1], in test [2] and in test [4] was “inactive” in each case.

For the origin of these results see PubChem BioAssay (NCATS).
